Measurements reported in PubChem BioAssay AID686978 (National Center for Advancing Translational Sciences (NCATS), 2013).
Hit rate of the full screen: of about 420,000 compounds, about 64,000 (15%) were called active. Not shown: some 27% with an inconclusive outcome. The call rests on the fitted dose curve; in most records, active means well fitted inhibition curve with a large enough effect; inconclusive means small, poorly fitted or top-dose-only effect; inactive means flat fitted curve, though single readings scatter. These entries were drawn from the full list. Where a call stands in place of a potency, no number is given.
Potency means the concentration at half of the fitted maximal effect.

Assay: qHTS for Inhibitors of human tyrosyl-DNA phosphodiesterase 1 (TDP1): qHTS in cells in absence of CPT; further: nearly all actives have a fitted effect of over 55% in size
Details: DT40 Tdp1-/- hTDP1 cells, no CPT, ATP luminescence, 48 h; activity change, negative = growth inhibition: at 46.2 µM (top of the series)
Method in brief: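 Stably hTDP1-transfected Tdp1-null chicken DT40 cells were treated with library compounds minus camptothecin and grown for at least 48 hr at 37 °C, after which cellular ATP was quantified by luminescence.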
With `O=C(NCC1CCCCC1)c1cc(S(=O)(=O)N2CCCCC2)ccc1N1CCOCC1` the Potency was “inactive”.
With `Cc1cccc(NC(=O)c2ccc(OCC(=O)NCc3ccccc3)cc2)c1C` the Potency was “inactive”.
In the case of `Cc1c(N=Nc2ccc(N(C)C)cc2)c(=O)n(-c2ccccc2)n1C`, the Potency is reported as “inactive”.
In the case of `Cc1csc(NC(=O)CSc2nc(=O)cc(N)n2-c2ccc(F)cc2)n1`, the Potency is reported as “inactive”.
With `C/C=N/NC(=O)CCCC(=O)N/N=C/C` the Potency was “inactive”.
With `COc1cccc(C2Nc3cccc4cccc(c34)N2)c1` the Potency was “inactive”.
With `O=c1c(-c2ccccc2)cnc2n1CCS2` the Potency was “inactive”.
With `O=C(NCc1ccccn1)Nc1ccc(Cl)cc1` the Potency was “inactive”.
With `CCOC(=O)CSc1nnc(CNc2nc(-c3ccccc3)cs2)n1C` the Potency was “inactive”.
With `CCSc1ccccc1C(=O)Nc1ccc2c(c1)OCO2` the Potency was “inactive”.
For `CC(=O)c1ccc(N2CCN(C(=O)C3CCN(S(=O)(=O)c4ccc5c(c4)CC(C)N5C(=O)C4CC4)CC3)CC2)cc1` (stereo unspecified), the Potency was 4.11 µM (active).
In the case of `O=C(CN1CCN(S(=O)(=O)c2ccc(Cl)s2)CC1)N1CCCCC1`, the Potency is reported as “inactive”.
With `CNS(=O)(=O)c1ccc(N2CCCC2=O)c([N+](=O)[O-])c1` the Potency was “inactive”.
For `CCOc1cc(/C=C(\C#N)C(=O)Nc2ccccc2C)ccc1OCc1cc(=O)n2nc(CC)sc2n1`, the Potency was “inactive”.
With `CCC1CO/C(=C(\C(=C(Cl)Cl)N2CCOCC2)[N+](=O)[O-])N1` (stereo unspecified) the Potency was “inactive”.
For `CCCCc1cc(=O)oc2cc(C)cc(OCc3nn[nH]n3)c12`, the Potency was “inactive”.
In the case of `CCCN(CCc1ccccc1)C1CCc2c(O)cccc2C1` (stereo unspecified), the Potency is reported as 11.6 µM (active).
In the case of `CCc1c(C)c2c(C)[nH]nc2oc1=O`, the Potency is reported as “inactive”.
In the case of `O=C(CNC(=O)c1cccnc1)N/N=C/c1cc(Br)c(O)c(Br)c1`, the Potency is reported as “inactive”.
For `O=C(Nc1ccc([N+](=O)[O-])cc1)OCCc1ccccn1`, the Potency was “inactive”.
For `CCOc1ccc(S(=O)(=O)N(CC(=O)O)c2ccccc2)cc1`, the Potency was “inactive”.
In the case of `COCCN(C(=O)CC1CCCCC1)c1c(N)n(CC(C)C)c(=O)[nH]c1=O`, the Potency is reported as “inactive”.
For `CCOC(=O)N1CCN(C(=O)c2ccccc2SCC(=O)NCC2CCCCC2)CC1`, the Potency was “inactive”.
In the case of `O=S(=O)(c1cccc(C(F)(F)F)c1)N1CCN(c2nc(-c3cccs3)nc3ccccc23)CC1`, the Potency is reported as “inactive”.
With `Cc1cc(C)cc(NC(=O)Cn2cnc3c(nnn3Cc3ccc(F)cc3)c2=O)c1` the Potency was “inactive”.
For `COC(=O)c1cc(OCC(=O)NC2CCCc3ccccc32)cc(C(=O)OC)c1` (stereo unspecified), the Potency was “inactive”.
For `CCC(Sc1nncn1C)C(=O)Nc1nnc(-c2ccc(Cl)cc2)s1` (stereo unspecified), the Potency was “inactive”.
In the case of `CCc1ccc(NC(=O)Cn2nc(C)c([N+](=O)[O-])c2C)cc1`, the Potency is reported as “inactive”.
With `COc1ccc([N+](=O)[O-])cc1NC(=O)CC1SC(=Nc2cccc(C)c2C)N(/N=C(\C)c2ccc(C)cc2)C1=O` (stereo unspecified) the Potency was “inactive”.
For `CCCCC[C@@H]1C=C(C(=O)OCC)[C@H](c2ccccc2)N1S(=O)(=O)c1ccc(C)cc1`, the Potency was 10.3 µM (active).
With `CCN1/C(=C\c2ccc3ccccc3[n+]2CC)Sc2cc(C)ccc21` the Potency was 0.184 µM (active).
For `CCN(CC)S(=O)(=O)c1ccc(N(C)CCc2ccc(OC)c(OC)c2)nc1`, the Potency was 20.6 µM (active).
In the case of `Clc1ccc(C[n+]2cc(-c3ccccc3)n3c2CCC3)cc1`, the Potency is reported as 5.17 µM (active).
In the case of `CCOc1ccc(S(=O)(=O)N/N=C(\C)c2ccc(Cl)c(Cl)c2Cl)cc1`, the Potency is reported as “inactive”.
In the case of `Cc1cccc(C)c1NC(=O)CSc1nc2c([nH]1)c(=O)n(C)c(=O)n2C`, the Potency is reported as “inactive”.
In the case of `O=C(COC(=O)[C@H](Cc1ccccc1)NC(=O)c1cccs1)Nc1cc(F)ccc1F`, the Potency is reported as “inactive”.
For `CCOC(=O)c1cc2ccccc2n1CC(=O)c1ccccc1`, the Potency was “inactive”.
For `COc1ccc(NC(=O)COc2ccc(C(=O)OCC(=O)N(C)C3CCS(=O)(=O)C3)cc2OC)cc1` (stereo unspecified), the Potency was “inactive”.
With `COc1ccccc1/C=C/C(=O)NC(=S)N1CCOCC1` the Potency was “inactive”.
For `Oc1ccccc1CN1CCN(C(c2ccccc2)c2ccccc2)CC1`, the Potency was 16.4 µM (active).
With `CCOc1ccc(C2c3[nH]c4ccccc4c3CCN2Cc2cn(CC)nc2C)cc1` (stereo unspecified) the Potency was “inactive”.
With `Cc1cc(=O)cc(C)[nH]1` the Potency was “inactive”.
With `Cc1cc(C(C)(C)C)n2nc(C)c(-c3ccccc3)c2n1` the Potency was “inactive”.
In the case of `CCCCN(C(=O)C1=NN(c2cc(C)ccc2C)C(=O)CC1)c1c(N)n(CCC)c(=O)[nH]c1=O`, the Potency is reported as “inactive”.
For `CC1CC(C)CN(c2oc(-c3ccc(OCc4ccc(Cl)cc4)cc3)nc2C#N)C1` (stereo unspecified), the Potency was “inactive”.
In the case of `CCOc1ccc(CCNC(=O)c2ccc3c(c2)sc2nc(-c4ccc(F)cc4)cn23)cc1OCC`, the Potency is reported as 5.8 µM (active).
In the case of `O=C(Nc1ccccc1Cl)/C(Cl)=C(\Cl)S(=O)c1ccccc1` (stereo unspecified), the Potency is reported as 0.206 µM (active).
With `CC(C)C[C@H]1CNC(=S)N1C[C@H]1CCCN1C[C@H](Cc1ccc(O)cc1)N1C[C@H](Cc2ccc(O)cc2)N(CC2CCCCC2)C1=S` the Potency was 25.9 µM (active).
With `O=C1/C(=C/c2ccc(F)cc2)SC(=S)N1NS(=O)(=O)c1ccccc1` the Potency was “inactive”.
With `O=C(O)c1cccnc1Sc1ncnc2sc3c(c12)CCC3` the Potency was “inactive”.
In the case of `COc1cccc(N2C(=O)CN(Cc3ccccc3)C2=S)c1`, the Potency is reported as “inactive”.
For `CC(=O)Nc1ccc(NC(=O)COc2ccccc2C(=O)Nc2cccc(Cl)c2Cl)cc1`, the Potency was “inactive”.
With `Cc1nn(-c2ccc(F)cc2)c(Cl)c1/C=C(/CCC(=O)O)c1nc2ccccc2s1` the Potency was “inactive”.
For `O=C(C1CCCN(S(=O)(=O)c2cccc3nonc23)C1)N1CCN(c2ccccc2F)CC1` (stereo unspecified), the Potency was 18.4 µM (active).
In the case of `CCCN1C(=O)C(O)(CC(=O)c2ccc(CC)cc2)c2cc(Br)ccc21` (stereo unspecified), the Potency is reported as 6.51 µM (active).
For `COc1ccc(-c2csc(Nc3cccc(C)n3)n2)cc1OC`, the Potency was 25.9 µM (active).
For `CCCCSCCCNC(=O)C1CCC(CNS(=O)(=O)c2ccc(NC(C)=O)cc2)CC1` (stereo unspecified), the Potency was “inactive”.
With `Cc1ccc(S(=O)(=O)N2CCOCC2)cc1C(=O)NCc1ccc(F)cc1` the Potency was “inactive”.
In the case of `O=C(c1cnc(Cl)c(Cl)c1)N1CCN(S(=O)(=O)c2ccc(F)cc2)CC1`, the Potency is reported as “inactive”.
In the case of `O=C(NCC(F)(F)F)Nc1nnc(C(F)(F)F)s1`, the Potency is reported as “inactive”.
With `CCN(CC)S(=O)(=O)c1ccc(NC(=O)c2cccnc2Cl)c(NC(=O)c2cccnc2Cl)c1` the Potency was “inactive”.
With `COc1ccccc1OCCOc1ccc(/C=C2\C(=N)N3N=C(C)SC3=NC2=O)cc1` the Potency was “inactive”.
With `O=C(Cn1c2[n+](c3ccc(C(F)(F)F)cc31)CCCCC2)Nc1c(F)cccc1F` the Potency was “inactive”.
In the case of `CN(C)C(=O)c1cccn(Cc2cccc(C(F)(F)F)c2)c1=O`, the Potency is reported as “inactive”.
In the case of `COc1ccccc1N(CC(=O)Nc1c(C)n(C)n(-c2ccccc2)c1=O)S(=O)(=O)c1ccccc1`, the Potency is reported as “inactive”.
With `CC1CC(c2ccccc2)n2nc(NC(=O)c3cccs3)nc2N1` (stereo unspecified) the Potency was “inactive”.
For `c1cc(-n2cnnn2)ccc1NC1=NCCC1`, the Potency was “inactive”.
With `C=CCn1c(CNC(=O)c2ccco2)nnc1SCC(=O)c1ccc(OC)cc1` the Potency was “inactive”.
With `Cc1ccc(-c2noc(CSc3nnc(-c4ccncc4)n3-c3ccc(F)cc3)n2)cc1` the Potency was 18.4 µM (active).
With `CC(C)(C)c1ccc(C(=O)Nc2ccc3c(c2)CCCN3C(=O)c2cccs2)cc1` the Potency was 5.8 µM (active).
For `COc1ccccc1CNCc1ccc(C(=O)O)s1`, the Potency was “inactive”.
With `CCCCSc1nnc(-c2ccc(NC(=O)CC)cc2)n1C` the Potency was “inactive”.
With `Cn1c(SCC(=O)N2CCOCC2)nnc1-c1ccc(NC(=O)c2ccccc2F)cc1` the Potency was “inactive”.
In the case of `CC(C)(C)CN1C(=O)C(=O)NC[C@H]1Cc1cccc2ccccc12`, the Potency is reported as “inactive”.
With `O=C(O)c1ccc(NN=CC2=C(N3CCOCC3)/C(=C/c3ccccc3)CC2)cc1` the Potency was 3.26 µM (active).
For `CCOC(=O)c1cc(NC(=O)c2cccnc2)ccn1`, the Potency was “inactive”.
In the case of `Cc1nn(C)cc1C(=O)NNC(=S)Nc1ccc(Cl)cc1`, the Potency is reported as “inactive”.
In the case of `COc1ccc(CCc2nc(-c3cccs3)no2)cc1`, the Potency is reported as “inactive”.
For `Cc1cc2c(cc1S(=O)(=O)NCc1ccc(Cl)cc1)OCC(=O)N2`, the Potency was “inactive”.
In the case of `COc1ccccc1CNC(=O)Cn1nc(C)c2nn(-c3ccc(Cl)cc3)c(C)c2c1=O`, the Potency is reported as 23.1 µM (active).
For `O=C(Cn1cnc2ccccc21)Nc1ccccc1-c1ccccc1`, the Potency was 2.31 µM (active).
In the case of `COc1ccc(S(=O)(=O)N2CCCC2CNC(=O)C(=O)NC2CC2)cc1` (stereo unspecified), the Potency is reported as “inactive”.
For `O=S(=O)(c1ccc(Br)cc1)c1nc(-c2ccccc2)oc1NCc1cccnc1`, the Potency was “inactive”.
With `COc1ccc(CNc2nc3c(c(=O)[nH]c(=O)n3C)n2Cc2ccccc2)cc1` the Potency was “inactive”.
In the case of `CCOC(=O)c1c(NC(=O)/C=C/c2ccco2)sc(C)c1C`, the Potency is reported as “inactive”.
In the case of `CC(=O)NC1(c2ccc(F)cc2)CCN(C(=O)c2c(F)cccc2F)CC1`, the Potency is reported as “inactive”.
In the case of `COc1cccc(CNC(=O)c2nnn(CC(=O)Nc3cc(C)ccc3C)c2N)c1`, the Potency is reported as “inactive”.
With `Cc1ccc(C(=O)NCC(=O)OCC(=O)NC2CCCCCCC2)cc1` the Potency was “inactive”.
With `COc1cccc2cc(S(=O)(=O)c3ccc(C)cc3)/c(=N/NS(=O)(=O)c3ccc(C)cc3)oc12` the Potency was “inactive”.
For `Cc1ccn2c(=O)nc(SCC(=O)NCc3ccc4c(c3)OCO4)nc2c1`, the Potency was “inactive”.
With `O=C1/C(=C\c2ccc([N+](=O)[O-])cc2)CS(=O)(=O)C/C1=C/c1ccc([N+](=O)[O-])cc1` the Potency was 0.0231 µM (active).
In the case of `COc1ccc2occ(C(=O)c3ccc(N=C(C)N(C)C)cc3)c2c1`, the Potency is reported as 23.1 µM (active).
In the case of `Cc1ccc(Nc2cc(=O)n(C3CCCCC3)c(=O)[nH]2)cc1C`, the Potency is reported as “inactive”.
In the case of `CCOC(=O)CSC1=N/C(=C/c2ccc(-n3cncn3)cc2)C(=O)N1C(C)=O`, the Potency is reported as 11.6 µM (active).
For `CC(C)N(Cc1nnc(-c2ccc(Cl)cc2)o1)C(=O)C1=COCCO1`, the Potency was “inactive”.
For `CN(NC(=O)C1CC(=O)N(c2ccccc2)C1)C1=NS(=O)(=O)c2ccccc21` (stereo unspecified), the Potency was “inactive”.
With `CCC(C)(C)NC(=O)C1c2ccccc2Oc2ccccc21` the Potency was “inactive”.
In the case of `COc1ccc(-c2cc(C(=O)NCc3ccco3)no2)cc1OC`, the Potency is reported as “inactive”.
With `CCOC(=O)c1cnc2c(C)cc(Cl)cc2c1NCCc1ccc(OC)c(OC)c1` the Potency was “inactive”.
For `COc1ccc(CNC(=O)c2nnn(CC(=O)Nc3cc(C)cc(C)c3)c2N)cc1`, the Potency was “inactive”.
For `Cc1cc(C(=O)NCCc2ccc(Cl)cc2)c(C)o1`, the Potency was “inactive”.
With `CCN(CC)CCCNC(=O)CCn1nc(-c2ccc(Cl)cc2)ccc1=O` the Potency was “inactive”.
With `O=C(Nc1ccccc1C(=O)N1CCOCC1)C1CCC(=O)N1C1CCCC1` (stereo unspecified) the Potency was “inactive”.
With `Cc1ccc(NS(=O)(=O)c2ccc(C(C)(C)C)cc2)cn1` the Potency was “inactive”.
With `CSCC[C@H](NC(=O)N1CCn2c1nc1ccccc12)C(=O)NCc1ccc2c(c1)OCO2` the Potency was “inactive”.
With `COc1cccc(-n2c(=O)c3c(C)c(C(=O)N(C)C)sc3n(CC(=O)NCCc3ccc(OC)c(OC)c3)c2=O)c1` the Potency was “inactive”.
